This excerpt belongs to a sample that is enriched for hits.
nsP2pro inh = inhibitors of chikungunya virus nsP2 protease. Q8JUX6. FRET peptide cleavage, nsP2pro, fluorescence 1 h. Potency, µM (titrated, usually from 24.9 µM), inactives show top-dose activity change, negative = inhibition, usual class: inhibitors. 1.1% of 31,000 active. AID 1964107; further: nearly all actives have a fitted effect of over 60% in size
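FRET cleavage of 2.5 uM peptide 2 by 150 nM CHIKV protease domain at pH 8.0 (Tris, Tween 20). Compounds at 7 concentrations (up to 25 uM) preincubated 15 min. Fluorescence read after 1 h at room temperature.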
nsP2 cell sec = cell-based CHIKV nsP2 protease inhibition, secondary | shares compounds with nsP2pro inh | cell-based CHIKV nsP2 protease reporter assay | Potency, µM (titrated, usually from 51.1 µM), for the others: at the top dose activity change, negative = inhibition, hits mostly inhibitors | 10% of 450 active | AID 1964100; further: nearly all actives have a fitted effect of over 70% in size
NSP2 full ctr = selectivity test for CHIKV nsP2 protease inhibitors: full-length NSP2; AID 1964101; Potency, µM (doses to about 50.7 µM), without a hit: top-dose activity change, negative = inhibition, most hits filed as inhibitors; Full-length CHIKV NSP2 protease enzymatic counterscreen; 39% of 410 active; shares compounds with nsP2pro inh; further: nearly all actives have a fitted effect of over 65% in size
Furin counter = inhibits human furin in a CHIKV nsP2 protease selectivity counterscreen; shares compounds with nsP2pro inh; Recombinant human furin enzymatic counterscreen, fluorogenic substrate; Potency, µM (highest dose often 50.6 µM), for inactives: top-dose activity change, negative = inhibition, usual class: inhibitors; 6% of 410 active; AID 1964102
nsP2 NS23 pep = selectivity test for CHIKV nsP2 protease inhibitors: endogenous NS2/3 peptide | Purified CHIKV nsP2 protease, endogenous NS2/3 peptide cleavage | shares compounds with nsP2pro inh | 34% of 410 active | Potency, µM (titrated, usually from 51 µM), inactives show at the highest dose activity change, negative = inhibition, actives largely listed as inhibitors; further: nearly all actives have a fitted effect of over 55% in size
Papain cs = papain protease inhibition, counterscreen for nsP2pro inhibitors. purified papain protease activity, enzymatic inhibition. 5% of 410 active. shares compounds with nsP2pro inh. Potency, µM (highest dose often 51 µM), inactives show at the top dose activity change, negative = inhibition, most hits filed as inhibitors
Target sequence (P00784 whole entry, looked up): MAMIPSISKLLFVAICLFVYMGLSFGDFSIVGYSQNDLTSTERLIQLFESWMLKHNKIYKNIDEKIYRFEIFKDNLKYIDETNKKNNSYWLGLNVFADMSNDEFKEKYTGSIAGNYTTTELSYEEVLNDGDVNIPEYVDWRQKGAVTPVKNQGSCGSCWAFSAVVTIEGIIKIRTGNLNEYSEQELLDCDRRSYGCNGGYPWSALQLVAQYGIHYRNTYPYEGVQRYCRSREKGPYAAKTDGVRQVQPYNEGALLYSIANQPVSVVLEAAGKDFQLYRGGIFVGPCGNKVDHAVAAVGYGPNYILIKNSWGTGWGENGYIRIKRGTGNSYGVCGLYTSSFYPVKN
nsP2pro confirm = CHIKV nsP2 protease inhibition, confirmatory qHTS; shares compounds with nsP2pro inh; CHIKV nsP2 protease enzymatic activity, qHTS; Potency, µM (titrated, usually from 25.5 µM), without a hit: at the top dose activity change, negative = inhibition, actives largely listed as inhibitors; 43% of 410 active; AID 1964105; further: nearly all actives have a fitted effect of over 75% in size
HCV NS3 4A cs = inhibits HCV NS3/4A protease in an nsP2pro selectivity counterscreen. shares compounds with nsP2pro inh. HCV NS3/4A protease biochemical counterscreen. Potency, µM (doses to about 50.9 µM), most hits filed as inhibitors. 20% of 410 active; further: nearly all actives have a fitted effect of over 55% in size
An asterisk follows results filed as active; i = inactive; ? = inconclusive; . = no result shown; [ ] = another dose, or the depositor's remark. The call rests on the fitted dose curve. On the % scale 0 is the no-effect control and ±100 the full control effect; potency means the concentration at half of the fitted maximal effect.

SMILES | nsP2pro inh | others
COc1ccc(OC)c(N2C(=O)C(Cl)=C(N3CCCCC3)C2=O)c1 | ? | nsP2 cell sec=-11%;NSP2 full ctr=16µM*;Furin counter=-7%;nsP2 NS23 pep=?;Papain cs=-18%;nsP2pro confirm=7.1µM*;HCV NS3 4A cs=i
COc1ccc(C(=O)N2CCOC3(CCN(C(=O)CCN)CC3)C2)cc1 | -10%
CC1(C)NC2N(C1=O)c1ccccc1C2(O)CC(C(=O)O)n1cnc2ccccc2c1=O (stereo unspecified) | -16%[10 µM]
CCOC(=O)c1csc(Nc2ccc(Cl)cc2)n1 | -3%
O=[S+]([O-])(NCC#CCSc1nnc(-c2cccc3ccccc23)o1)c1ccc(F)cc1 | -11%
CC(=O)NCC(=O)N1[C@@H]2CC[C@H]1c1ccc(Nc3ncc(C(F)(F)F)c(NC4CCC4)n3)cc12 | . | nsP2 cell sec=-31%;NSP2 full ctr=?;Furin counter=-8%;nsP2 NS23 pep=-13%;Papain cs=?;nsP2pro confirm=?;HCV NS3 4A cs=i
O=C(NCc1cccc(F)c1)N1CCC(n2cnnc2C2CC2)C1 (stereo unspecified) | -6%
O=c1oc2c3c(ccc2c2ccccc12)OCN(Cc1cccc(Cl)c1)C3 | -13%
Oc1c(C(c2ccc(Cl)cc2Cl)N2CCOCC2)sc2nc(-c3ccco3)nn12 (stereo unspecified) | -20%
COC1CC(=O)C23C(=O)NC(CC(C)C)C2C(C)=C(C)C(OO)C3/C=C(\C)CCC(O)C1O (stereo unspecified) | -15%[10 µM]
CC[C@@]1(O)C[C@H](O[C@H]2C[C@H](N(C)C)[C@H](O[C@H]3C[C@H](O)[C@H](O[C@H]4CCC(=O)[C@H](C)O4)[C@H](C)O3)[C@H](C)O2)c2c(cc3c(c2O)C(=O)c2c(O)cccc2C3=O)[C@@H]1C(=O)OC | ? | nsP2 cell sec=-17%;NSP2 full ctr=?;Furin counter=-10%;nsP2 NS23 pep=?;Papain cs=-20%;nsP2pro confirm=?;HCV NS3 4A cs=i
COC(=O)c1ccc(-c2c(NC(C)=O)sc3c2CCNC3)cc1 | 4%
CC1=C2CC(O)(C(C)(C)O)C(O[C@@H]3O[C@H](CO)[C@@H](O)[C@H](O)[C@H]3O)CC(C)C2CC1=O (stereo partly specified) | 30%[10 µM]
CCSc1ncc(Cl)c(C(=O)Nc2ccc(S(=O)(=O)N(C)c3ccccc3)cc2)n1 | -12%
O=C(c1ccco1)N1CCN(C(=O)c2cnn(-c3cccc(F)c3)c2C2CCNCC2)CC1 | -40%
CC(C)[C@@H](C)/C=C/[C@@H](C)[C@H]1CC[C@H]2/C(=C/C=C3\C[C@@H](O)CC[C@@H]3C)CCC[C@]12C | -11%
Cc1cccc(N2CCN(C(=O)C3c4ccccc4CC(=O)N3C)CC2)c1C (stereo unspecified) | -10%
COc1cccc(CCC(=O)NCCc2nc3ccccc3n2CCOc2ccc(C)cc2)c1 | -8%
NC(=O)N/N=C/c1ccc([N+](=O)[O-])o1 | -26%
C[C@@H]1CC[C@]2(C)C3(C)CC[C@@]2(OC3=O)[C@@]12C[C@H](c1ccoc1)OC2=O | 2.4µM* | nsP2 cell sec=-11%[33.5 µM];NSP2 full ctr=7.2µM*;Furin counter=5%[33.5 µM];nsP2 NS23 pep=?;Papain cs=-9%[33.5 µM];nsP2pro confirm=2.2µM*;HCV NS3 4A cs=1.8µM*
Cc1cccc(-c2noc([C@@H]3Cc4nc[nH]c4CN3C(=O)C3CCCCC3)n2)c1 | 72%[39.2 µM]
C=C1CCC2C(C)(C)CC(=O)CC2(C)C1CCC(C)CCOC(C)=O (stereo unspecified) | -11%
COc1cc(C)c2c(c1C)C[C@H](C(C)C(=O)NCc1ccco1)CC2 (stereo partly specified) | 7.9µM* | nsP2 cell sec=-14%
COc1ccccc1NC(=O)Nc1ccc2ccccc2c1 | 44%
Cc1nc(CN2CCOc3cc([S+](=O)([O-])N(C)C)ccc3C2)cs1 | i
SMILES | nsP2pro inh | others
CN(C)CCNC(=O)c1ccnc(-c2nnc3ccc(N(C)c4ccccc4)nn23)c1 | i
NS(=O)(=O)c1ccc(-n2nc(C(F)(F)F)cc2-c2ccc(F)cc2)cc1 | 5%
O=C(O)c1ccc(C(=O)O)cc1 | -20%
O=[S+]([O-])(Nc1ccc(N2CCNCC2)cc1)c1ccc(NCc2cccc(Cl)c2O)cc1 | i
O=S(=O)(Nc1nc(-c2ccccc2C(F)(F)F)nc2ccccc12)c1ccc(Br)cc1 | i
Cc1cccc(N2CCN(c3ccc(NC(=O)c4ccccc4)cc3C(=O)O)CC2C)c1 (stereo unspecified) | ? | nsP2 cell sec=9%;NSP2 full ctr=6.5µM*;Furin counter=?;nsP2 NS23 pep=16µM*;Papain cs=21%;nsP2pro confirm=8µM*;HCV NS3 4A cs=3.7µM*
COc1ccc(-c2noc(CC(=O)O)c2-c2ccc(OC)cc2)cc1 | -4%
O=C(Cc1ccccc1)NCc1nnc2n1C(C(=O)O)CC2 (stereo unspecified) | -27%
C[C@H]1O[C@]2(CS1)CN1CCC2CC1 | 7%
Cc1cccc(-n2cnc3cc(C(=O)N4CCC(C(F)(F)F)CC4)ccc32)c1 | 1%
C/C(=C1\CCOC(=O)S1)N(C=O)Cc1cnc(C)nc1N | 5%
O=S(=O)(Nc1nccs1)c1ccc(NCc2cccc(F)c2O)cc1 | i
COc1ccc(C2CC(=O)c3c([nH]c(C(=O)OCc4ccccc4)c3C)C2)cc1OC (stereo unspecified) | -17%
O=C(Nc1cccnc1)c1ccco1 | 2%
CC(=O)OC1C=C(C(=O)O)C2(CO)CCC(C)C(C)(CCc3ccoc3)C2C1 (stereo unspecified) | -4%[10 µM]
Cc1cc(C)nc(NC(=S)N2CCN(c3cccc(C(F)(F)F)n3)CC2)c1 | -35%
CC1=C2C[C@@]3(C)C(CCC[C@@H]3C)C(O)C2OC1=O (stereo partly specified) | 9.9µM* | nsP2 cell sec=-11%;NSP2 full ctr=13µM*;Furin counter=-2%;nsP2 NS23 pep=?;Papain cs=?;nsP2pro confirm=7.1µM*;HCV NS3 4A cs=i
COc1cc(/C=C/C(=O)OCC2OC(OC3(CO)OC(CO)C(O)C3O)C(O)C(O)C2O)ccc1O (stereo unspecified) | -10%[10 µM]
COc1c2cc(c(O)c1OC)-c1cc(ccc1O)CCC(O)CCCC2 (stereo unspecified) | -1%
O=C1CCCC2=C1C(c1[nH]ncc1Cl)NC(=NCCc1ccccc1)N2 (stereo unspecified) | -3%
O=S(=O)(Nc1ccc2ccccc2c1)c1ccc(NCc2cccc(Cl)c2O)cc1 | 4%
O=C(N[C@H](c1ccccn1)C1CC(O)C1)c1cc(=O)n(-c2ccccc2)[nH]1 (stereo partly specified) | -1%
